# Results taken from the supplement of paper PMC10849652.
# Targets with a hit are over-represented here; the source holds about 8,800 in all. About 0.5% of all pairs of compound and target were hits. Values without a mark were called inactive.
# Tests used:
# Experiment in all cases: log2 fold change, soluble protein after heating vs DMSO (PISA); higher = thermal stabilisation; K562 lysate, 10 uM; active = over 0.2 and 3.5 SD of the protein, either way, in both replicates (recomputed)
# vemurafenib = compound: CCCS(=O)(=O)Nc1ccc(F)c(C(=O)c2c[nH]c3ncc(-c4ccc(Cl)cc4)cc23)c1F [vemurafenib]
# Outline: (§1)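 Soluble protein was defined as the supernatant remaining after 21,000xg for 90 min, following pooling of heated aliquots and adjustment to 0.5% NP-40 at 4°C. Before that, crude K562 extract at 1 mg/mL protein in PBS pH 7.4 with 1 mM MgCl2 was treated with 10 μM compound for 30 min and heated for 3 min across 48°C-58°C. Quantification used TMTpro 16plex LC-MS/MS with channel sums equalised, and values are log-two fold changes in thermal stability relative to solvent controls from duplicates.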
# [1] = compound: CCCS(=O)(=O)Nc1ccc(F)c(C(=O)c2c[nH]c3ncc(Cl)cc23)c1F
# Outline: as §1
# barasertib = compound: CCN(CCCOc1ccc2c(Nc3cc(CC(=O)Nc4cccc(F)c4)[nH]n3)ncnc2c1)CCOP(=O)(O)O [barasertib]
# Outline: as §1
# [2] = compound: CC[C@@H]1C(=O)N(C)c2cnc(Nc3ccc(C(=O)NC4CCN(C)CC4)cc3OC)nc2N1C1CCCC1
# Outline: as §1
# volasertib = compound: CC[C@@H]1C(=O)N(C)c2cnc(Nc3ccc(C(=O)N[C@H]4CC[C@H](N5CCN(CC6CC6)CC5)CC4)cc3OC)nc2N1C(C)C [volasertib]
# Outline: as §1
# [3] = compound: CCn1c(C(=O)N(C2CC2)C2CC2)cc2c3c(ncn3C)c(Nc3cc(C)n(C)n3)nc21
# Outline: as §1
# [4] = compound: CCn1cc(-c2ccnc3[nH]c(-c4cccc(CN(C)C)c4)cc23)c(-c2ccc(NC(=O)N(C)C)cc2)n1
# Outline: as §1
# [5] = compound: CN1CCC(CNc2ccc3ncc(-c4cccc(OC(F)(F)F)c4)n3n2)CC1
# Outline: as §1
# saracatinib = compound: CN1CCN(CCOc2cc(OC3CCOCC3)c3c(Nc4c(Cl)ccc5c4OCO5)ncnc3c2)CC1 [saracatinib]
# Outline: as §1
# sotrastaurin = compound: CN1CCN(c2nc(C3=C(c4c[nH]c5ccccc45)C(=O)NC3=O)c3ccccc3n2)CC1 [sotrastaurin]
# Outline: as §1
# alvocidib = compound: CN1CC[C@H](c2c(O)cc(O)c3c(=O)cc(-c4ccccc4Cl)oc23)[C@H](O)C1 [alvocidib]
# Outline: as §1
# Tubastatin A = compound: CN1CCc2c(c3ccccc3n2Cc2ccc(C(=O)NO)cc2)C1 [Tubastatin A]
# Outline: as §1
# [6] = compound: CNC(=O)C1=CC=CC=C1NC2=NC(=NC=C2Cl)NC3=C(C=C(C=C3)N4CCOCC4)OC
# Outline: as §1
# defactinib = compound: CNC(=O)c1ccc(Nc2ncc(C(F)(F)F)c(NCc3nccnc3N(C)S(C)(=O)=O)n2)cc1 [defactinib]
# Outline: as §1
# [7] = compound: CNc1nc(-c2ccc3c(N)n[nH]c3c2)cc(N2C[C@@H](C(=O)NC3CCCCC3)CC[C@H]2C)n1
# Outline: as §1
# encorafenib = compound: COC(=O)N[C@@H](C)CNc1nccc(-c2cn(C(C)C)nc2-c2cc(Cl)cc(NS(C)(=O)=O)c2F)n1 [encorafenib]
# Outline: as §1
# [8] = compound: COC(=O)[C@H](CCSC)NC(=O)C1=C(C=C(C=C1)NC[C@H](CS)N)C2=CC=CC=C2
# Outline: as §1
# alisertib = compound: COc1cc(Nc2ncc3c(n2)-c2ccc(Cl)cc2C(c2c(F)cccc2OC)=NC3)ccc1C(=O)O [alisertib]
# Outline: as §1
# [9] = compound: COc1cc2nc(-c3cc(F)ccc3O)nc(N[C@@H]3CNC[C@H]3C(C)(C)O)c2cc1OC
# Outline: as §1
# gefitinib = compound: COc1cc2ncnc(Nc3ccc(F)c(Cl)c3)c2cc1OCCCN1CCOCC1 [gefitinib]
# Outline: as §1
# Chain of UniProt O75153 (O75153 whole entry, looked up): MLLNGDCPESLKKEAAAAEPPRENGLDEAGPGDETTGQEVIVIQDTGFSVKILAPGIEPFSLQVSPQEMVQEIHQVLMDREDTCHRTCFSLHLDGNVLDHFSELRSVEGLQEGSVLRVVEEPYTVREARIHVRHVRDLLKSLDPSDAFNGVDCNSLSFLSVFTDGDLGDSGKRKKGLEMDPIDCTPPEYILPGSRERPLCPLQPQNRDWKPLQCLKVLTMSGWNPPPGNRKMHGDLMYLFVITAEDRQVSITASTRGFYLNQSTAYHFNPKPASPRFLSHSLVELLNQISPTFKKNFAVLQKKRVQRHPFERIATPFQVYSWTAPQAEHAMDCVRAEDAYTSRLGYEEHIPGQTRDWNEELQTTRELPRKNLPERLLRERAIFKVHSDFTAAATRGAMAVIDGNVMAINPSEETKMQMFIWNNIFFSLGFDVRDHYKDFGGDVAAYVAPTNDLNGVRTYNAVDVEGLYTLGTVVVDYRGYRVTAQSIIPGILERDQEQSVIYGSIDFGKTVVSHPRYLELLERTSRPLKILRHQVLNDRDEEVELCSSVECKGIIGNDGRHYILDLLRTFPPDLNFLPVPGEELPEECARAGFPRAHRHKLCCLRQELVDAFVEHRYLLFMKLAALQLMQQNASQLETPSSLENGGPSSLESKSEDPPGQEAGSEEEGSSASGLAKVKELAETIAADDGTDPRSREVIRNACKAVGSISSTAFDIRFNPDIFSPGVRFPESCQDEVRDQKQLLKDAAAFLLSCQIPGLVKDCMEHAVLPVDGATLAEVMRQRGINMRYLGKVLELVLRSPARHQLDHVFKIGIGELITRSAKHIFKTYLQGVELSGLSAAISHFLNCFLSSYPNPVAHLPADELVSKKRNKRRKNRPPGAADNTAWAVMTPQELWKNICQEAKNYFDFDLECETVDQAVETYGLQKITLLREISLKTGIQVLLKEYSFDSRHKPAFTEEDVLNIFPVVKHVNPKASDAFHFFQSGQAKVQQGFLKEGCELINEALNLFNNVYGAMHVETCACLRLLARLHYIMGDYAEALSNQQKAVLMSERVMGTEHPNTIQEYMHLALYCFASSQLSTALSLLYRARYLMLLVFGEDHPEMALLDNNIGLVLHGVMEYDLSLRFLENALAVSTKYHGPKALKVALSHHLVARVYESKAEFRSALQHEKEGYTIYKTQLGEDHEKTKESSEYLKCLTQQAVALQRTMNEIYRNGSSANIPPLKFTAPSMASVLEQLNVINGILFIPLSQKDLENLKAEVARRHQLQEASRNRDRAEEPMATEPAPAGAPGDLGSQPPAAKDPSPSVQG
# Chain of UniProt Q8WWK9 (Q8WWK9 whole entry, looked up): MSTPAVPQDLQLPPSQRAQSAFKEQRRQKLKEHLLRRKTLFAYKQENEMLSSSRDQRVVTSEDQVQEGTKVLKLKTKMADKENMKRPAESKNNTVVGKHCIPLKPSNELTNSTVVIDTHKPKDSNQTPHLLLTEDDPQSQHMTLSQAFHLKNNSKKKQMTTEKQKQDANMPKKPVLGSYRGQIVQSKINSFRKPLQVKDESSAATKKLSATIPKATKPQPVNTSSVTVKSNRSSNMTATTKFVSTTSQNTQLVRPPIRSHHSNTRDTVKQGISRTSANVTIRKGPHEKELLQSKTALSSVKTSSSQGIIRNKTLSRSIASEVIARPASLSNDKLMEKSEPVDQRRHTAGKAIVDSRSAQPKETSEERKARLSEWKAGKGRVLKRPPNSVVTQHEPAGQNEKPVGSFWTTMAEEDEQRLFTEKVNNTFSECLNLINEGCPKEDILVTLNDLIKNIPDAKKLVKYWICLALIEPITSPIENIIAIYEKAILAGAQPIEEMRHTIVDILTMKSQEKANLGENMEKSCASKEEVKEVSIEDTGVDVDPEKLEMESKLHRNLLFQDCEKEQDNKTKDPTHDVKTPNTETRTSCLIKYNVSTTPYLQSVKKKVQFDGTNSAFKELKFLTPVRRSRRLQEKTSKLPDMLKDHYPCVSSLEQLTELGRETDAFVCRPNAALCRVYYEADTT
# Chain of UniProt Q15398 (Q15398 whole entry, looked up): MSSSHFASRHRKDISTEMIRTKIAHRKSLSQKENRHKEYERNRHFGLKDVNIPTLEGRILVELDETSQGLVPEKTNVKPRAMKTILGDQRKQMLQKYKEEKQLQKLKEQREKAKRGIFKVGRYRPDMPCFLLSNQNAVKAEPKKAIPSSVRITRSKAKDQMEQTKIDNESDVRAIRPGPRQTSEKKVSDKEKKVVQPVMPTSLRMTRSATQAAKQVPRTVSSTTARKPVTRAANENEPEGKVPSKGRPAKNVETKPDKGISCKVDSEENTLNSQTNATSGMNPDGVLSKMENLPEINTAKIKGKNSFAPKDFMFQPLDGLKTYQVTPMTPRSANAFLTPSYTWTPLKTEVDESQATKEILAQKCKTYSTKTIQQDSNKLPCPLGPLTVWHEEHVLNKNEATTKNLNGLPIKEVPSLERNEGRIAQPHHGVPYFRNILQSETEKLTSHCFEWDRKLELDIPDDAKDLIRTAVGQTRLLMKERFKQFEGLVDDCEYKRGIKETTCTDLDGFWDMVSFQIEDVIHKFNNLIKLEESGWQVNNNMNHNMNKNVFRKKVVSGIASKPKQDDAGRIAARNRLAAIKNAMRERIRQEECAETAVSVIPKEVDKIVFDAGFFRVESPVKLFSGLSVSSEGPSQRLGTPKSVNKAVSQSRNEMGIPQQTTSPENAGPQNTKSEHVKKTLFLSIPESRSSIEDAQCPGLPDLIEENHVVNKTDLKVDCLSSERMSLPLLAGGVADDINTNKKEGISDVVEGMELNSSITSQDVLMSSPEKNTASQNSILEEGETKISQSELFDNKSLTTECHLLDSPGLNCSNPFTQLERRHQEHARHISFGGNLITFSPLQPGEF
# Chain of UniProt Q9Y315 (Q9Y315 whole entry, looked up): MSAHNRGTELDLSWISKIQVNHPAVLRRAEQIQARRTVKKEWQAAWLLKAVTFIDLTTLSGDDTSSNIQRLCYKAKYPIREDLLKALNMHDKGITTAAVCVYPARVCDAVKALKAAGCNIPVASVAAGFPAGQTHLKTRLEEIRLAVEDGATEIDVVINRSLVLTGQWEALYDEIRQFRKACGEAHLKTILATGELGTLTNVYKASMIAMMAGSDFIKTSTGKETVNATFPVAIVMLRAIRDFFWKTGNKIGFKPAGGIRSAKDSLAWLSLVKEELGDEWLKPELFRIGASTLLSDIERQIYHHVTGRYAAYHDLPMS
# Chain of UniProt P50416 (P50416 whole entry, looked up): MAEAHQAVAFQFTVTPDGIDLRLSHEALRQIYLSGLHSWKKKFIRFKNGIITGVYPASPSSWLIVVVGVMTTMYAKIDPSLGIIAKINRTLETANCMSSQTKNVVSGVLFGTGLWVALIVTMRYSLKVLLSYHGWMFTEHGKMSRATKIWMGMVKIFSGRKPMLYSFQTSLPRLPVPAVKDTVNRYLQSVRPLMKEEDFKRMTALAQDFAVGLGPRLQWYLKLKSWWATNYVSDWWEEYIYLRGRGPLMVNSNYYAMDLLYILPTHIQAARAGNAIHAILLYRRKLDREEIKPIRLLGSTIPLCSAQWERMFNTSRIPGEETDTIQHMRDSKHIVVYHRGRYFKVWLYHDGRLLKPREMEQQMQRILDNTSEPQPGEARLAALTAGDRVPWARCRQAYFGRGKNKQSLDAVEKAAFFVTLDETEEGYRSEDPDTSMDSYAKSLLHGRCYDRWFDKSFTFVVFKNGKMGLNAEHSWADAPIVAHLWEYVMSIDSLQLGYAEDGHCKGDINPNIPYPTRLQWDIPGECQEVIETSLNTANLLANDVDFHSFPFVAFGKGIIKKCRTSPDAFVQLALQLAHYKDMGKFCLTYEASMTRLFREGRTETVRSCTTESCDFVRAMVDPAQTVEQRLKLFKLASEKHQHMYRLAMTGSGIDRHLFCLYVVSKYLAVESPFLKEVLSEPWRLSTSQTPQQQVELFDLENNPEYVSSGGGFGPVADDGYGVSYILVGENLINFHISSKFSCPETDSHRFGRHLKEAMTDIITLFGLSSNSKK
# Chain of UniProt Q96KA5 (Q96KA5 whole entry, looked up): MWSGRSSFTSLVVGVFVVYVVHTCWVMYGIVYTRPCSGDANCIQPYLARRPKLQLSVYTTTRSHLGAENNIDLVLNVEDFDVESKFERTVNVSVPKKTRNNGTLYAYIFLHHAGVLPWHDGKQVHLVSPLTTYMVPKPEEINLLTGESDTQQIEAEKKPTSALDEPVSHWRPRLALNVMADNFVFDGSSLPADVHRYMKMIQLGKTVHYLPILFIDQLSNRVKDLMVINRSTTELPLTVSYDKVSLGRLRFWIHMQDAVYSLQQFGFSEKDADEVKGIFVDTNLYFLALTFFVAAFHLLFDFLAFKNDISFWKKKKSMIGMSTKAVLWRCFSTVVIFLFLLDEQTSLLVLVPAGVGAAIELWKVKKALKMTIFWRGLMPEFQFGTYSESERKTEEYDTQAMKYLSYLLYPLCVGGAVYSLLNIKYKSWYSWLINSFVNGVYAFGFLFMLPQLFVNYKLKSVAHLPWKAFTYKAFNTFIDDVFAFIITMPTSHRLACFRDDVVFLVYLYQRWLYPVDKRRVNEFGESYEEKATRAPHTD
# Chain of UniProt P19784 (P19784 whole entry, looked up): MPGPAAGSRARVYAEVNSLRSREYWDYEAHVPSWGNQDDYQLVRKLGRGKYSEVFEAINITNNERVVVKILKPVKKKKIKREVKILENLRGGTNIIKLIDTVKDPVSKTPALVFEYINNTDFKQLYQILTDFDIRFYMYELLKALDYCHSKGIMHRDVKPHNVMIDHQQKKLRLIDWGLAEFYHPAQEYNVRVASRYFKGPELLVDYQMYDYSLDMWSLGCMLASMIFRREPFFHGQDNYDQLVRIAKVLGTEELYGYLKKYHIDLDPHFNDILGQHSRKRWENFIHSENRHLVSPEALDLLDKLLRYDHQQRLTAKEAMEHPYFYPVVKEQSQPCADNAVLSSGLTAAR
Target,log2 fold change (vemurafenib),log2 fold change [1],log2 fold change (barasertib),log2 fold change [2],log2 fold change (volasertib),log2 fold change [3],log2 fold change [4],log2 fold change [5],log2 fold change (saracatinib),log2 fold change (sotrastaurin),log2 fold change (alvocidib),log2 fold change (Tubastatin A),log2 fold change [6],log2 fold change (defactinib),log2 fold change [7],log2 fold change (encorafenib),log2 fold change [8],log2 fold change (alisertib),log2 fold change [9],log2 fold change (gefitinib)
DIAPH3 (UniProt Q9NSV4),0.041,0.028,0.057,-0.023,-0.099,0.058,-0.098,-0.092,0.053,0.064,0.041,-0.195,0.004,-0.024,-0.027,0.118,0.085,0.056,-0.015,0.06
CNOT6L (UniProt Q96LI5),0.035,-0.007,0.065,-0.006,0.006,0.078,-0.422 (active),0.107,0.048,-0.019,-0.091,0.022,0.022,0.046,0.013,0.036,0.066,-0.005,0.037,-0.033
CLUH (UniProt O75153),-0.03,0.014,0.024,0.012,-0.02,-0.009,-0.024,0.117,0.011,0.01,-0.022,-0.076,-0.076,0.002,-0.029,0.007,0.058,-0.014,-0.014,0.017
CSNK2A2 (UniProt P19784),-0.219,-0.005,-0.044,-0.031,-0.082,0.011,-0.092,0.418,0,0.023,0.101,-0.059,0.321,0.172,-0.022,-0.047,0.012,0.078,0.135,0.004
DNAJC1 (UniProt Q96KC8),-0.019,0.006,0.053,0.017,-0.012,0.067,0.033,-0.293 (active),0.029,-0.002,0.016,-0.053,0.013,0.06,-0.059,0.056,-0.257,0.038,-0.104,0.041
DERA (UniProt Q9Y315),-0.013,-0.001,-0.064,0.077,0.025,-0.031,0.985 (active),-0.115,0,-0.03,0.121,0.018,0.033,-0.003,0.085,-0.005,-0.053,-0.059,-0.01,0.087
CWC22 (UniProt Q9HCG8),0.002,0.045,0.028,-0.209,-0.033,0.017,0.393 (active),-0.273 (active),-0.052,-0.013,0.112,-0.035,0,-0.026,-0.036,0.046,0.093,-0.065,-0.058,-0.028
DDX20 (UniProt Q9UHI6),-0.058,0.018,0.011,-0.087,-0.061,0.036,-0.037,-0.094,0.036,0.004,0.042,-0.213,-0.001,-0.03,-0.026,0.076,0.01,0.016,-0.006,0.025
DNAAF5 (UniProt Q86Y56),-0.006,-0.007,0.03,-0.062,-0.06,0.047,-0.035,-0.049,0.04,0.044,0.024,-0.155,-0.011,-0.009,-0.011,0.073,0.101,0.038,0.012,-0.018
CLPTM1L (UniProt Q96KA5),-0.006,0.049,0.079,0.067,-0.043,0.012,-0.099,0.016,0.049,-0.001,0.001,-0.064,-0.131,0.015,-0.204,0.021,-0.029,0.054,-0.097,0.011
CMBL (UniProt Q96DG6),-0.053,-0.027,-0.026,0.081,0.183,0.004,-0.174,0.129,-0.016,-0.015,0.006,0.001,-0.012,-0.051,0.013,-0.051,-0.009,0.001,0.038,0.03
CKAP2 (UniProt Q8WWK9),-0.095,0.01,-0.014,0.073,0.009,-0.024,0.062,-0.094,0.019,0.019,-0.059,-0.009,0.071,-0.075,0.028,0.097,-0.092,-0.044,0.049,0.06
DLGAP5 (UniProt Q15398),0.01,0.009,0.007,-0.018,-0.013,0,-0.024,0.019,0.013,-0.004,-0.007,-0.021,0.01,0.004,-0.004,0.024,0,-0.016,-0.02,-0.001
CTPS1 (UniProt P17812),-0.008,0.016,-0.024,-0.065,-0.04,0.026,-0.041,-0.011,0.007,0.021,0.006,-0.101,-0.021,0,-0.048,0.016,0.038,-0.019,-0.001,-0.015
CPT1A (UniProt P50416),0.024,0.035,0.048,0.038,0.032,-0.018,0,-0.137,-0.004,-0.014,0.407 (active),0.261,0.004,-0.053,0.113,0.036,0.078,-0.014,-0.051,0.031
DENND4A isoform 2 (UniProt Q7Z401),-0.024,0.024,0.029,0.011,-0.069,0.004,-0.132,0.099,0.059,0.025,-0.067,-0.141,-0.024,0.077,-0.001,0.013,0.032,-0.018,0.17,-0.041
